Records with an inconclusive call do not appear. Active and inactive are the calls of the source. Unless noted, calls follow the shape of the dose curve; as a rule, active = well fitted curve in the direction sought with a large enough effect in the repeat runs; inconclusive = weak or mixed curves; inactive = no such curve, though single readings can be large; an effect the other way counts as inactive or inconclusive. Starred links: 1 amine or outer side, 2 acyl side, 3 side chain; linkers in the order of their positions; H or OH if unused. Positions of bridges follow the written chain, without caps; N, C: chain ends. Non-standard residues stand in square brackets, D forms with d. Residues, ends and D or L forms follow the SMILES beside them. *: point of attachment. X5 = NC1=N[C@@H]([C@H](N[*:1])C(=O)[*:2])C[C@H](O)N1; ΔAla(Z-3-ureido) = NC(=O)N/C=C(\N)C(=O)O; β3hOrn = NCCC[C@H](N)CC(=O)*; Dap = NC[C@H](N)C(=O)O

Test [1] in a line: qHTS assay for small molecules that induce genotoxicity in human embryonic kidney cells expressing luciferase-tagged ATAD5 (AID 651632). Also: nearly all actives have a fitted effect of over 15% in size. Summed up: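 DMSO vehicle served as the control. HEK293T reporter cells, 16 hr at 37C, then 30 min Amplite at room temperature; ATAD5 induction is measured as luciferase activity.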
Test [2] can be described thus: qHTS assay for small molecule agonists of the p53 signaling pathway - cell viability (AID 651633; calls by dose curve;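 also: p53RE-bla HCT reporter cells with a stable beta-lactamase p53 reporter; series mostly up to about 83 µM; nearly all actives have a fitted effect of over 30% in size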). Put shortly: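 p53RE-bla cells, seeded at 4,000 per well and rested 5 h at 37 C/5% CO2, received compounds in DMSO for 16 h at 37 C. CellTiter-Glo was then added, and luminescence was read after 30 min at room temperature to gauge cytotoxicity.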
On the technique in general: Quantitative high-throughput screening tests each substance at several concentrations.

The nature of test [3]: qHTS assay for small molecules that induce genotoxicity in human embryonic kidney cells expressing luciferase-tagged ATAD5 - cell viability (AID 651634; calls by dose curve; also: nearly all actives have a fitted effect of over 25% in size; also: potency is read from the fitted curve at half-maximal effect). Put shortly: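 Here HEK293T cells with the ATAD5 luciferase reporter are incubated with test compounds for 15.5 hr, and cytotoxicity is then gauged by measuring protease activity in live cells using fluorescence.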
Test [4] is described as follows: qHTS assay for small molecule disruptors of the mitochondrial membrane potential - cell viability (AID 720634; calls by dose curve;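 also: human HepG2 liver cancer cells; series mostly up to about 83 µM; nearly all actives have a fitted effect of over 20% in size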). Summed up:
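Viability of HepG2 cells is scored from ATP content by luminescence; cells are exposed to compound for 1 hr at 37 C and 5% CO2, then dosed with m-MPI dye before the CellTiter-Glo reagent.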

Test [5] in a line: qHTS assay for small molecule disruptors of the mitochondrial membrane potential (AID 720635). Also: potency is read from the fitted curve at half-maximal effect. Put shortly: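 HepG2 cells (2,000/well) attached overnight at 37C, then took compound for 1 hr at 37C, 5% CO2. Mito-MPS dye was added for 30 min; fluorescence was read at 490/535 nm (monomers) and 540/590 nm (aggregates).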
Test [6] is described as follows: qHTS assay to test for compound auto fluorescence at 590 nm (red) in HepG2 cells (AID 720674). Put shortly: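 Intrinsic compound fluorescence in the red window (Ex/Em 540/590 nm) is measured in attached HepG2 cells exposed for 1 hr, DMSO vehicle as baseline, benchmarked to Rose Bengal sodium.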
A short description of test [7]: qHTS assay to test for compound auto fluorescence at 535 nm (green) in HepG2 cells (AID 720675).
Test [8] is described as follows: qHTS assay to test for compound auto fluorescence at 460 nm (blue) in HEK293 cells (AID 720678). Put shortly: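 HEK293 cells (2,000 per well, medium with 10% dialyzed FBS) attached for 4-5 hr at 37C, then received compound and stood overnight at 37C, 5% CO2. Blue fluorescence was read at Ex/Em 405/460 nm and expressed relative to triamterene.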
A short description of test [9]: qHTS assay to test for compound auto fluorescence at 590 nm (red) in HEK293 cells (AID 720679). Put shortly: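 HEK293 cells (2,000/well, medium with 10% dialyzed FBS) attached for 4-5 hr at 37C, received 23 nL compound and were incubated overnight at 37C, 5% CO2. Red fluorescence was then read at 540/590nm Ex/Em, referenced to Rose Bengal sodium.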

On to `CCCCCCCCCCCCCCCC(=O)OCC(COC(=O)CCCCCCCCCCCCCCC)OC(=O)CCCCCCCCCCCCCCC`, for which the Potency result in test [1], in [2], in test [3], in test [4], in test [5] and in test [6] was “inactive” each time. The Potency entry in test [7], in test [8] and in test [9] was “inactive” throughout.
`CC1(C)S[C@@H]2[C@H](NC(=O)[C@H](N)c3ccccc3)C(=O)N2[C@H]1C(=O)OCOC(=O)[C@@H]1N2C(=O)C[C@H]2S(=O)(=O)C1(C)C`: the Potency result in test [1], in [2], in [3], in test [4], in test [5] and in [6] was “inactive” throughout. The Potency entry in test [7], in test [8] and in test [9] was “inactive” throughout.
Take `O=C(O)CO.[NH2-].[NH2-].[Pt+2]`: the Potency entry in [1], in [2], in [3], in test [4], in [5] and in test [6] was “inactive” each time. Besides, the Potency result in test [7], in [8] and in test [9] was “inactive” throughout.
Turning to `C[C@H]1C[C@H]2[C@@H]3CCC4=CC(=O)C=C[C@]4(C)[C@@]3(F)[C@@H](O)C[C@]2(C)[C@@]1(O)C(=O)CCl`, the Potency entry in test [1], in test [2], in [3], in test [4], in test [6] and in [7] was “inactive” in each case. The Potency entry in test [8] and in test [9] was “inactive” each time. Besides, in test [5], the Potency is 11.9 µM (active).
Regarding `NC(N)=NCC1COc2ccccc2O1` (stereo unspecified), the Potency result in [1], in test [2], in [3], in test [4], in test [5] and in test [6] was “inactive” each time. The Potency entry in test [7], in [8] and in test [9] was “inactive” each time.
`FC(F)(F)C(F)(F)C(F)(F)C(F)(F)C(F)(F)C(F)(F)F`: the Potency entry in test [1], in [2], in test [3], in [4], in test [5] and in test [6] was “inactive” in each case. Moreover, the Potency entry in [7], in [8] and in test [9] was “inactive” each time.
For `O=C(O)c1ccc(OCCn2ccnc2)cc1`, the Potency entry in test [1], in test [2], in test [3], in test [4], in test [5] and in test [6] was “inactive” in each case. Further, the Potency entry in test [7], in test [8] and in test [9] was “inactive” throughout.
Turning to `OC(CN1CCCCC1)c1cc(-c2ccccc2)on1` (stereo unspecified), the Potency entry in [1], in test [2], in [3], in test [4], in test [5] and in test [6] was “inactive” in each case. The Potency result in [7], in test [8] and in test [9] was “inactive” each time.
In the case of `CC(=O)N[C@@H]([C@@H](O)[C@H](O)[C@H](O)CO)[C@@H](O)CC(=O)C(=O)O`, the Potency result in test [1], in [2], in test [3], in [4], in [5] and in test [6] was “inactive” in each case. Moreover, the Potency entry in test [7], in [8] and in [9] was “inactive” in each case.
`C/C(=C(\CCOC(=O)c1ccccc1)SS/C(CCOC(=O)c1ccccc1)=C(/C)N(C=O)Cc1cnc(C)nc1N)N(C=O)Cc1cnc(C)nc1N`: the Potency entry in test [1], in [2], in test [3], in test [4], in test [5] and in test [6] was “inactive” throughout. For the same compound, the Potency result in test [7], in test [8] and in test [9] was “inactive” throughout.
On to `COc1ccc(CC2c3cc(OC)c(OC)cc3CC[N+]2(C)CCC(=O)OCCCCCOC(=O)CC[N+]2(C)CCc3cc(OC)c(OC)cc3C2Cc2ccc(OC)c(OC)c2)cc1OC` (stereo unspecified), for which the Potency result in test [1], in [2], in test [3], in test [4], in test [5] and in test [6] was “inactive” each time. In addition, the Potency entry in test [7], in test [8] and in [9] was “inactive” throughout.
In the case of `O=C(c1cc2ccccc2o1)N1CCN(Cc2ccccc2)CC1`, the Potency result in [1], in test [2], in [3], in [4], in test [5] and in test [6] was “inactive” in each case. Moreover, the Potency entry in test [7], in test [8] and in test [9] was “inactive” in each case.
Regarding `CC(C)C(=O)OCC(=O)[C@@]12O[C@H](C3CCCCC3)O[C@@H]1C[C@H]1[C@@H]3CCC4=CC(=O)C=C[C@]4(C)[C@H]3[C@@H](O)C[C@@]12C`, the Potency result in test [1], in test [2], in test [3], in test [4], in test [6] and in test [7] was “inactive” each time. Further, the Potency result in test [8] and in test [9] was “inactive” in each case. For the same compound, the Potency in test [5] is 7.84 µM (active).
With `CCCCCCCCCCCCCCCCCC(=O)OC[C@@H](O)[C@H]1OC[C@H](O)[C@H]1O`, the Potency result in test [1], in test [2], in [3], in test [4], in test [5] and in [6] was “inactive” each time. For the same compound, the Potency result in test [7], in [8] and in test [9] was “inactive” each time.
As to `CCCCCC(O)/C=C/C=O` (stereo unspecified), the Potency entry in [1], in test [2], in [3], in [4], in [5] and in [6] was “inactive” throughout. The Potency entry in test [7], in test [8] and in [9] was “inactive” in each case.
Regarding `COCC(=O)Nc1cc(Sc2ccccc2)ccc1N=C(NC(=O)OC)NC(=O)OC`, the Potency entry in test [1], in [2], in [4], in test [5], in test [6] and in [7] was “inactive” each time. Moreover, the Potency result in [8] and in [9] was “inactive” in each case. Also, the Potency in [3] is 4.22 µM (active).
On to `CO[C@H]1C[C@@H]2CC[C@@H](C)[C@@](O)(O2)C(=O)C(=O)N2CCCC[C@H]2C(=O)O[C@H]([C@H](C)C[C@@H]2CC[C@@H](OC(=O)C(C)(CO)CO)[C@H](OC)C2)CC(=O)[C@H](C)/C=C(\C)[C@@H](O)[C@@H](OC)C(=O)[C@H](C)C[C@H](C)/C=C/C=C/C=C/1C`, for which the Potency entry in test [1], in test [2], in test [3], in test [4], in test [5] and in test [6] was “inactive” in each case. The Potency result in test [7], in [8] and in [9] was “inactive” in each case.
With `c1ccc2cc(C3=NCCN3)ccc2c1`, the Potency entry in [1], in test [2], in [3], in test [4], in test [5] and in test [6] was “inactive” in each case. The Potency result in test [7], in test [8] and in test [9] was “inactive” each time.
As to `NCCC[C@H](N)CC(=O)N[C@H]1CNC(=O)[C@H]([C@H]2C[C@H](O)NC(N)=N2)NC(=O)/C(=C/NC(N)=O)NC(=O)[C@H](CO)NC(=O)[C@H](CO)NC1=O` (β3hOrn-[Dap]SS[ΔAla(Z-3-ureido)][X5]; lactam 1-C), the Potency result in [1], in test [2], in test [3], in test [4], in [5] and in test [6] was “inactive” in each case. The Potency result in [7], in [8] and in test [9] was “inactive” each time.

The values above are taken from PubChem BioAssay (Tox21).
